CHX counter = counter-screen for Shiga toxin inhibitors: cycloheximide protein synthesis inhibition | cell reporter, cycloheximide protein synthesis inhibition counterscreen | max response, % | 300,000 compounds, 12% hits | AID 2314; in the data active means max response mostly above about 13%, no sharp cut-off; inactive means mostly below about 14%; further: read at 38.3 µM for the half of the compounds with a filed dose; 0% is about no effect
Pf growth 48h = inhibits P. falciparum growth in the first generation, 48 h. Potency, µM (doses to about 28.7 µM), inactives show at the highest dose activity change, negative = inhibition, actives largely listed as inhibitors. 310,000 compounds, 5.9% hits. P. falciparum luciferase growth in erythrocytes, 48 h. AID 504832; further: potency means the concentration at half of the fitted maximal effect; on the % scale 0 is the no-effect control and ±100 the full control effect
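Growth was read as firefly luciferase luminescence after a 48 h, 37 C, 5% CO2 exposure of compounds to reporter-bearing P. falciparum cultures (0.1% parasitemia, 2% hematocrit final) in Albumax-supplemented RPMI 1640.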
SARS PLpro yeast = SARS-CoV PLP inhibition in yeast; S. cerevisiae expressing SARS-CoV PLpro, growth rescue; Potency, µM (top dose mostly 32.9 µM), without a hit: top-dose activity, positive = growth rescue, actives largely listed as activators; 330,000 compounds, 0.19% hits; calls by dose curve; further: potency means the concentration at half of the fitted maximal effect; 0% is about no effect; nearly all actives have a fitted effect of over 55% in size
Pf growth 96h = P. falciparum growth inhibition at 96 hours; P. falciparum luciferase reporter growth, 96 h; Potency, µM (series often up to 28.7 µM), for inactives: at the top dose activity change, negative = inhibition, usual class: inhibitors; 320,000 compounds, 6.9% hits; AID 504834; further: potency means the concentration at half of the fitted maximal effect; on the % scale 0 is the no-effect control and ±100 the full control effect
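Cell-based qHTS: luciferase-tagged P. falciparum in erythrocytes (2% hematocrit, 0.05% parasitemia final) incubated with compounds for 96 hours, 37 C, 5% CO2; luciferase detection reagent then added and luminescence measured.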
Shiga inhibitor = Shiga toxin inhibition; Vero cells, Shiga toxin protein synthesis inhibition reporter; inhibition, % at 38.7 µM; 290,000 compounds, 9.2% hits; AID 2315; in the data active means inhibition mostly above about 28%, no sharp cut-off; inactive means mostly below about 43%; further: 0% is about no effect
NS1 inh = influenza NS1 inhibition. Potency, µM (doses to about 46.1 µM), for the others: at the top dose activity, positive = more growth. 270,000 compounds, 0.4% hits. AID 2326; calls by dose curve; further: potency means the concentration at half of the fitted maximal effect; actives are rising curves; nearly all actives have a fitted effect of over 50% in size
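A cell-based growth assay was used: compounds that relieve NS1-induced slow growth of budding yeast raise OD600. Assay medium was yeast nitrogen base with ammonium sulphate and -URA supplement, pH 6.0, with 2% galactose.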
Active calls of the source: *; i = inactive; u = inconclusive; x = no result given; [ ] = dose if it differs, or a comment. Rows were chosen to be rich in hits. Some 21% of all compounds tested hit in one or more screens of this group. Unless noted, the call rests on the fitted dose curve; in most records, active means well fitted inhibition curve with a large enough effect; inconclusive means small, poorly fitted or top-dose-only effect, or another doubt; inactive means no such curve, though single readings can be large or run the other way.

SMILES	CHX counter	Pf growth 48h	SARS PLpro yeast	Pf growth 96h	Shiga inhibitor	NS1 inh
O=C(COc1ccc(S(=O)(=O)N2CCCCC2)cc1)NCc1cccnc1	-2.2	x	-0.3%	17.0%	-5.8	-2.0%
Cn1nc(C(=O)OCC(=O)NCc2ccc(Cl)cc2)c2ccccc2c1=O	x	x	-2.1%	x	x	x
CN(C)c1ccc(/C=c2\sc3n(c2=O)CCCN=3)cc1	25.2*	43.0%	-4.3%	-3.6%[5.75 µM]	12.8	-36.3%
N/C(=N\OC(=O)c1ccc(Cl)cc1Cl)c1ccccn1	-7.5	-18.4%	-4.3%	2.0%	-20.2	-54.6%
O/N=C(/CCc1ccccc1)c1ccc2c(c1)OCCO2	37.5*	70.8%	-1.8%	-1.2%	75.2*	-38.0%
COCCCNC(=O)c1ccc(CS(=O)(=O)c2ccc(OC)cc2)o1	-0.2	17.9%	0.9%	10.4µM*	3.9	-13.3%
CCOC(=O)c1cnc2c(OC)cccc2c1N1CCN(c2ccc(OC)cc2)CC1	-3.7	11.7µM*	-8.5%	8.6%	11.7	u
COc1cc(NC(=O)COc2cc(O)c3c(c2)OC(C)(C)CC3=O)cc(OC)c1OC	-3.1	u	1.4%	4.15µM*	-3.0	-4.3%
O=C(NC(=S)Nc1cc(C(F)(F)F)ccc1N1CCOCC1)c1sc2ccccc2c1Cl	-3.4	2.08µM*	1.7%	3.29µM*	-5.3	1.7%
CCOc1ncccc1C(=O)OCC(=O)Nc1c(C)cc(C)cc1C	-2.0	7.1%	-4.4%	x	41.4	-4.1%
CN(CCOC(=O)c1ccco1)Cc1ccccc1	1.2	x	7.4%	u	-4.8	-5.2%
O=C(NNc1ccccc1[N+](=O)[O-])Nc1ccc(Cl)c(Cl)c1	16.9	-5.2%	-18.7%	u	15.8*	-46.5%
Cc1ccc(OCC(=O)Nc2cc(-c3nn4c(C)nnc4s3)ccc2C)cc1	-1.5	u	-0.5%	7.38µM*	-17.3	-1.5%
COc1ccc(N(Cc2cc3ccc(C)cc3[nH]c2=O)C(=O)C2CCCO2)cc1 (stereo not given)	-4.5	-28.9%	0.6%	1.4%	-3.5	-2.7%
CCCNc1ncnc2[nH]ncc12	x	x	x	x	x	-0.1%
CSc1ccc(NS(=O)(=O)c2ccc(-n3cnnn3)cc2)cc1	4.9	u	4.1%	u	-21.2	12.2%
O=C(NCCCNc1ccnc2cc(Cl)ccc12)c1ccccc1F	9.4	0.465µM*	0.4%	0.415µM*	2.6	0.4%
O=C(c1ccccc1)c1ccc2c(c1)OCCCO2	54.5*	348.2%	-0.7%	i	93.5*	-3.3%
O=C(NC1CCCc2ccccc21)c1ccccc1OC(F)F (stereo not given)	-2.6	-0.8%	-2.6%	u	-11.3	-11.5%
Cc1ccc(OCCSc2nnc(C)c(=O)n2N)cc1	13.6	16.4%	1.3%	20.5%	1.9	2.6%
CC(=O)c1oc2ccccc2c1N	0.4	19.3%	6.2%	84.9%	-2.1	2.3%
O=C(Nc1cccc(F)c1)Nc1cnccn1	7.9	28.8%	-6.5%	u	11.0	-14.4%
COc1ccc(-c2nsc(SCC(=O)NCc3ccc4c(c3)OCO4)n2)cc1	-3.1	36.7%	10.8%	79.8%	-12.3	7.2%
Cc1nn(-c2ccccc2)c(N2CCCCC2)c1/C=N/NC(=O)c1ccncc1	0.1	u	1.4%	u	23.9	-3.4%
COc1ccc(NS(=O)(=O)c2cc(NC(=O)c3sccc3C)ccc2N2CCOCC2)cc1	10.1	10.4µM*	0.6%	u	-6.4	2.2%
SMILES	CHX counter	Pf growth 48h	SARS PLpro yeast	Pf growth 96h	Shiga inhibitor	NS1 inh
Cc1ccc(NC(=O)CN(C)C(=O)c2cc(-c3cccs3)nn2-c2ccccc2)cc1	x	u	-0.1%	-14.1%	x	x
O=C(CN1C(=O)NC2(CCCC2)C1=O)Nc1nc2ccccc2[nH]1	x	20.5%	2.1%	14.2%	x	x
CCc1ccc(-c2ccc(SCc3ccccn3)nn2)cc1	41.0*	103.6%	2.2%	-33.3%	102.9*	x
COc1cc(CN2CCCCC2C(=O)Nc2ccc(Oc3ccccc3)nc2)ccc1O (stereo not given)	55.2*	u	-0.5%	4.9%	81.4*	11.7%
Cc1cccc(OCCCC(=O)NNC(=O)c2ccc(F)cc2)c1	x	u	2.0%	57.9%	x	x
Cc1cn(-c2cc(C(=O)Nc3ccc(C)c(NC(=O)C(=O)c4c[nH]c5ccccc45)c3)cc(C(F)(F)F)c2)cn1	-4.8	1.04µM*	0.6%	u	-1.7	-3.7%
COc1ccc(-n2ncc3c(NCC4CCCO4)ncnc32)cc1 (stereo not given)	67.9*	300.1%	1.7%	i	94.7*	-8.3%
CCC(=O)N1CCN(c2ccc(NC(=O)c3ccco3)cc2Cl)CC1	14.7*	u	-4.9%	-1.4%	38.2	-15.5%
Cc1cc(C)n(-c2ccc(NC(=O)C3CCCCN3C(=O)c3sccc3C)cc2)n1 (stereo not given)	3.9	-11.3%	3.2%	14.7µM*	-24.5	-3.5%
CCOc1ccc(C2=NNC(c3cccs3)=Nc3ccc(OC)cc32)cc1OCC	26.6*	11.7µM*	4.8%	-14.5%	52.2*	22.7%
CCOC(=O)c1sc(NC(=O)c2ccccc2OCC)nc1C	36.3*	-7.2%	2.2%	6.4%	68.5	x
COCCN(CC(=O)NCC1CCCO1)C(=O)CCC(=O)Nc1cc(C)on1 (stereo not given)	-6.9	18.9%	-2.6%	1.65µM*	13.3	2.8%
CC(NCc1cc(Br)ccc1OCC(=O)NCc1ccccc1)c1ccccc1 (stereo not given)	-1.5	u	0.9%	u	-16.7	1.6%
Cc1nc2sc3c(c2c2nc(-c4ccco4)nn12)CC(C)(C)OC3	x	x	x	x	x	2.4%
COc1cc2c3nnc(-c4ccc(F)cc4)c-3cn(Cc3ccc(C)cc3)c2cc1OC	-0.8	0.329µM*	-8.8%	0.37µM*	2.8	21.8%
O=C1c2ccccc2NC2CCCCC12 (stereo not given)	-3.1	1.85µM*	-41.1%	2.9%	-2.7	-111.9%
CCOCCCn1c(SC(C(=O)Nc2cc(C)ccc2C)c2ccccc2)nnc1-c1ccc(Cl)cc1 (stereo not given)	-1.0	11.7µM*	-17.7%	9.28µM*	17.2	u
COc1ccccc1N1CCN(C(=O)Cn2c(=O)[nH]c3ccsc3c2=O)CC1	-1.1	x	-10.9%	-3.9%	-8.9	0.5%
O=C(CCN1CCCCO1)N1CCCC(Nc2ccc(F)cc2)C1 (stereo not given)	0.1	-14.6%	2.3%	11.7µM*	-5.1	8.4%
COc1ccc2cc(-c3cc(C(=O)OCC(=O)Nc4c(C)n(C)n(-c5ccccc5)c4=O)c4ccccc4n3)ccc2c1	30.7*	92.8%	-9.0%	128.0%	52.7*	2.7%
Cc1ccc(N(C(=O)C2CCCC2)C2C=CS(=O)(=O)C2)cc1C (stereo not given)	-1.2	-6.0%	2.4%	u	-6.3	u
O=C(CSc1nc(Nc2ccccc2)nc(N2CCOCC2)n1)Nc1cccc([N+](=O)[O-])c1	11.8	u	1.8%	u	-10.6	-0.8%
CCCOc1ccc(CC(=O)NCCc2ccccc2)cc1OC	-1.8	9.4%	1.8%	u	x	-9.8%
